Assay results taken from PubChem BioAssay (NCI).
This is part of a sample that, as a whole, favours compounds with a hit. Of some 79,000 tested, about 15% had one in any assay. The source made the active and inactive calls. Cut-off read from the data, not from the text of the source: active = growth inhibition above about 70%; inactive = the rest.

Experiments:
[1] = NCI Yeast Anticancer Drug Screen. Data for the rad52 strain (AID 147);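 note: 0% = growth of vehicle-treated control cultures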; settings: S. cerevisiae rad52 mutant growth inhibition, stronger effect = higher value
How it was run: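 Read-out: growth inhibition versus vehicle-treated controls. Cells were a DNA repair-deficient yeast strain treated with compounds.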

[2] = NCI Yeast Anticancer Drug Screen. Data for the wt1 strain (AID 149);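 note: 0% = growth of vehicle-treated wt1 cultures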; settings: S. cerevisiae wt1 strain (SPY 50644) growth inhibition, stronger effect = higher value
How it was run: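 Growth inhibition read against vehicle controls after compound exposure of the wt1 yeast strain.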

[3] = NCI Yeast Anticancer Drug Screen. Data for the rad50EPP+ strain (AID 151);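 note: 0% = growth of vehicle-treated control cultures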; settings: S. cerevisiae rad50 mutant strain, stronger effect = higher value
How it was run: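 Growth inhibition read against vehicle controls in rad50EPP+ yeast, a strain altered in DNA damage repair, after compound exposure.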

[4] = NCI Yeast Anticancer Drug Screen. Data for the mgt1 strain (AID 153); settings: S. cerevisiae mgt1 mutant growth inhibition, stronger effect = higher value
How it was run: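 mgt1 yeast grown with test compound; read-out is growth inhibition versus vehicle-treated cultures.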

[5] = NCI Yeast Anticancer Drug Screen. Data for the rad50 strain (AID 155);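 note: 0% = growth of vehicle-only cultures of the same strain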; settings: S. cerevisiae rad50 strain growth inhibition, stronger effect = higher value
How it was run: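 Readout: growth inhibition relative to vehicle-treated cultures. Compound exposure was carried out in a genetically defined yeast strain deficient in DNA damage repair.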

[6] = NCI Yeast Anticancer Drug Screen. Data for the mec2-1 strain (AID 157); settings: S. cerevisiae mec2-1 strain, stronger effect = higher value
How it was run: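 Yeast mec2-1 mutant treated with compound. Readout: growth inhibition vs vehicle controls.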

[7] = NCI Yeast Anticancer Drug Screen. Data for the rad14 strain (AID 159);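 note: 0% = growth of vehicle-treated control cultures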; settings: S. cerevisiae rad14 strain growth inhibition, stronger effect = higher value
How it was run: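 Growth inhibition vs vehicle controls; genetically altered yeast strain (DNA damage repair defect) treated with test compounds.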

[8] = NCI Yeast Anticancer Drug Screen. Data for the sgs1 mgt1 strain (AID 161);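 note: 0% = growth of cultures given vehicle only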; settings: S. cerevisiae sgs1 mgt1 strain, stronger effect = higher value
How it was run: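 Mutant yeast exposed to compound; growth scored against vehicle-only wells.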

[9] = NCI Yeast Anticancer Drug Screen. Data for the CLN2oe strain (AID 163);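 note: 0% = growth of vehicle-only control cultures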; settings: S. cerevisiae CLN2oe strain, stronger effect = higher value
How it was run: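 Read-out: yeast growth inhibition, expressed relative to vehicle-only controls. The strain bears an engineered cell-cycle alteration.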

[10] = NCI Yeast Anticancer Drug Screen. Data for the cln2 rad14 strain (AID 165);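 note: 0% = growth equal to vehicle treated cultures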; settings: S. cerevisiae cln2 rad14 strain, stronger effect = higher value
How it was run: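 cln2 rad14 yeast strain; compound exposure; growth inhibition read vs vehicle controls.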

[11] = NCI Yeast Anticancer Drug Screen. Data for the bub3 strain (AID 167); settings: S. cerevisiae bub3 mutant strain, stronger effect = higher value
How it was run: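 Readout: yeast growth inhibition, expressed relative to vehicle-only wells. The test organism is a mutant strain from a panel with lesions in DNA repair or checkpoint genes.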

[12] = NCI Yeast Anticancer Drug Screen. Data for the wt2 strain (AID 169);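 note: 0% = growth of vehicle-treated yeast cultures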; settings: S. cerevisiae wt2 strain growth inhibition, stronger effect = higher value
How it was run: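 Read-out: growth inhibition versus vehicle-treated control cultures after compound exposure of the yeast strain.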

[13] = NCI Yeast Anticancer Drug Screen. Data for the mlh1 strain (AID 171);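 note: 0% = growth of vehicle-treated control cultures of the same strain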; settings: S. cerevisiae mlh1 strain growth inhibition, stronger effect = higher value
How it was run: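 Read-out: growth inhibition versus vehicle controls. Strain: engineered yeast with a defined DNA repair or cell cycle defect, compound-treated.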

[14] = NCI Yeast Anticancer Drug Screen. Data for the sgs1 strain (AID 173);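 note: 0% = growth of vehicle-only control cultures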; settings: S. cerevisiae sgs1 mutant, stronger effect = higher value
How it was run: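 Read-out: yeast growth inhibition relative to vehicle controls, following compound exposure of a strain with a defined DNA repair/cell cycle alteration.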

[15] = NCI Yeast Anticancer Drug Screen. Data for the mlh1 rad18 strain (AID 175); settings: S. cerevisiae mlh1 rad18 strain growth inhibition, stronger effect = higher value
How it was run: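 Yeast w/ defined DNA-repair lesions; compound exposure; growth vs vehicle controls → % inhibition.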

[16] = NCI Yeast Anticancer Drug Screen. Data for the rad18 strain (AID 177); settings: S. cerevisiae rad18 mutant growth inhibition, stronger effect = higher value
How it was run: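 Readout: growth inhibition vs vehicle controls. Cells: genetically altered yeast strain, DNA repair defect.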

[17] = at 5.0 µM (retest, dose inferred, filed as 0.5)
[18] = at 50.0 µM (retest, dose inferred, filed as 5.0)

Measured: growth inhibition

O=C(CC(C(=O)O)N1CCOCC1)c1ccccc1 (stereo unspecified)
inactive: [1]; at 1.2 µM -1% | [1]; at 3.7 µM -2% | [1]; at 11.0 µM 0% | [1]; at 33.0 µM 32% | [2]; at 1.2 µM -1% | [2]; at 3.7 µM -2% | [2]; at 11.0 µM 0% | [2]; at 33.0 µM 12% | [2]; at 100.0 µM 47% | [3]; at 1.2 µM -2% | [3]; at 3.7 µM -1% | [3]; at 11.0 µM 2% | [3]; at 33.0 µM 12% | [3]; at 100.0 µM 43% | [4]; at 1.2 µM -3% | [4]; at 3.7 µM -3% | [4]; at 11.0 µM 1% | [4]; at 33.0 µM 33% | [4]; at 100.0 µM 65% | [5]; at 1.2 µM -3% | [5]; at 3.7 µM 1% | [5]; [17] 13% | [5]; at 11.0 µM 2% | [5]; at 33.0 µM 36% | [5]; [18] 65% | [5]; at 50.0 µM 49% | [6]; at 1.2 µM -6% | [6]; at 3.7 µM -11% | [6]; [17] -2% | [6]; at 11.0 µM 2% | [6]; at 33.0 µM 31% | [6]; [18] 41% | [6]; at 50.0 µM 12.4% | [6]; at 100.0 µM 66% | [7]; at 1.2 µM -3% | [7]; at 3.7 µM -5% | [7]; at 11.0 µM 0% | [7]; at 33.0 µM 3% | [7]; at 100.0 µM 29% | [8]; [17] -6% | [8]; [18] 54% | [8]; at 50.0 µM 3.3% | [9]; at 1.2 µM -4% | [9]; at 3.7 µM -9% | [9]; at 11.0 µM -10% | [9]; at 33.0 µM -2% | [9]; at 100.0 µM 22% | [10]; [18] 17% | [10]; at 50.0 µM -16.2% | [11]; at 1.2 µM -16% | [11]; at 3.7 µM -17% | [11]; at 11.0 µM -8% | [11]; at 33.0 µM 29% | [11]; [18] 60% | [11]; at 50.0 µM 21.3% | [11]; at 100.0 µM 68% | [12]; at 1.2 µM -4% | [12]; at 3.7 µM -3% | [12]; at 11.0 µM 0% | [12]; at 33.0 µM 31% | [13]; at 1.2 µM -3% | [13]; at 3.7 µM -3% | [13]; at 11.0 µM 4% | [13]; at 33.0 µM 37% | [14]; at 1.2 µM 0% | [14]; at 3.7 µM 5% | [14]; at 11.0 µM 19% | [14]; at 33.0 µM 56% | [15]; [17] 10% | [15]; [18] 47% | [15]; at 50.0 µM 47.9%
active: [1]; at 100.0 µM 73% | [5]; at 100.0 µM 77% | [10]; [17] 81% | [11]; [17] 98% | [12]; at 100.0 µM 71% | [13]; at 100.0 µM 77% | [14]; at 100.0 µM 80%

c1ccc2c(OCC3CO3)cccc2c1 (stereo unspecified)
active: [1]; at 33.0 µM 86% | [1]; at 100.0 µM 94% | [3]; at 11.0 µM 73% | [3]; at 33.0 µM 93% | [3]; at 100.0 µM 96% | [5]; at 33.0 µM 89% | [5]; [18] 94% | [5]; at 50.0 µM 92.8% | [5]; at 100.0 µM 95% | [6]; [18] 75% | [6]; at 100.0 µM 91% | [7]; at 100.0 µM 89% | [8]; [18] 83% | [8]; at 50.0 µM 84.5% | [10]; [18] 71% | [14]; at 11.0 µM 72% | [14]; at 33.0 µM 88% | [14]; at 100.0 µM 93% | [15]; [18] 86% | [15]; at 50.0 µM 82.1% | [16]; at 11.0 µM 86% | [16]; at 33.0 µM 95% | [16]; at 100.0 µM 98%
inactive: [1]; at 1.2 µM 3% | [1]; at 3.7 µM 12% | [1]; at 11.0 µM 45% | [2]; at 1.2 µM -2% | [2]; at 3.7 µM 0% | [2]; at 11.0 µM 0% | [2]; at 33.0 µM 4% | [2]; at 100.0 µM 18% | [3]; at 1.2 µM 9% | [3]; at 3.7 µM 30% | [4]; at 1.2 µM -1% | [4]; at 3.7 µM -1% | [4]; at 11.0 µM 0% | [4]; at 33.0 µM 4% | [4]; at 100.0 µM 32% | [5]; at 1.2 µM 0% | [5]; at 3.7 µM 12% | [5]; [17] 36% | [5]; at 11.0 µM 66% | [6]; at 1.2 µM 1% | [6]; at 3.7 µM 4% | [6]; [17] 6% | [6]; at 11.0 µM 10% | [6]; at 33.0 µM 32% | [6]; at 50.0 µM 49.3% | [7]; at 1.2 µM -1% | [7]; at 3.7 µM -3% | [7]; at 11.0 µM 1% | [7]; at 33.0 µM 17% | [8]; [17] 50% | [9]; at 1.2 µM -4% | [9]; at 3.7 µM -3% | [9]; at 11.0 µM -2% | [9]; at 33.0 µM 2% | [9]; at 100.0 µM 4% | [10]; [17] 3% | [10]; at 50.0 µM 63.8% | [11]; at 1.2 µM -3% | [11]; at 3.7 µM -5% | [11]; [17] -12% | [11]; at 11.0 µM -11% | [11]; at 33.0 µM -12% | [11]; [18] -8% | [11]; at 50.0 µM 13.2% | [11]; at 100.0 µM 21% | [12]; at 1.2 µM -2% | [12]; at 3.7 µM 7% | [12]; at 11.0 µM 0% | [12]; at 33.0 µM 5% | [12]; at 100.0 µM 25% | [13]; at 1.2 µM 0% | [13]; at 3.7 µM 1% | [13]; at 11.0 µM 5% | [13]; at 33.0 µM 10% | [13]; at 100.0 µM 40% | [14]; at 1.2 µM 15% | [14]; at 3.7 µM 41% | [15]; [17] 14% | [16]; at 1.2 µM 18% | [16]; at 3.7 µM 55%
